Laboratory results from PubChem BioAssay AID1159580 (chemical genetic matrix, 2015).
Screen size: about 5,500 compounds; about 2,000 (36%) were called active. About 18% were inconclusive and are not listed. No stated cut-off is given here; in the data, active means normalized growth mostly below about 0.91 (no sharp cut-off); inconclusive means no clear call, values can overlap the other calls; inactive means mostly above about 0.92. The list shows a part of the results.

Assay: chemical genetic growth profiling, strain panel (AID 1159580);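 further: tested at 20 µM; growth read once vehicle control cultures reached saturation at 30 °C; 1 = growth at the plate median or of vehicle wells; lower values mean less growth of the strain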
Conditions: growth OD

Measured: normalized growth

COc1cc([C@@H]2c3cc4c(cc3C(O[C@@H]3O[C@@H]5CO[C@@H](c6cccs6)OC5[C@H](O)[C@H]3O)C3COC(=O)[C@@H]32)OCO4)cc(OC)c1O (stereo not given in full)
inactive: S. cerevisiae deletion strains, locus YJR066W, strain TOR1, active compounds read low 0.99 | S. cerevisiae deletion strains, locus YKL009W, strain mrt4, active compounds read low 1.03 | S. cerevisiae deletion strains, locus YKL068W, active compounds read low 1.01 | S. cerevisiae deletion strains, locus YKL085W, strain MDH1 (second series), active compounds read low 1 | S. cerevisiae deletion strains, locus YKL085W, strain MDH1, active compounds read low 1 | S. cerevisiae deletion strains, locus YKL160W, strain elf1, active compounds read low 1.05 | S. cerevisiae deletion strains, locus YKL190W, strain CNB1, active compounds read low 0.997 | S. cerevisiae deletion strains, locus YKR001C, strain vps1, active compounds read low 1.02 | S. cerevisiae deletion strains, locus YKR026C, strain gcn3, active compounds read low 0.986 | S. cerevisiae deletion strains, locus YKR091W, strain srl3, active compounds read low 0.998 | S. cerevisiae deletion strains, locus YLL001W, strain dnm1, active compounds read low 1.05 | S. cerevisiae deletion strains, locus YLL026W, active compounds read low 0.984 | S. cerevisiae deletion strains, locus YLL041C, strain sdh2, active compounds read low 0.967 | S. cerevisiae deletion strains, locus YLR027C, strain aat2, active compounds read low 0.985 | S. cerevisiae deletion strains, locus YLR039C, strain RIC1, active compounds read low 1.01 | S. cerevisiae deletion strains, locus YLR058C, strain SHM2, active compounds read low 1 | S. cerevisiae deletion strains, locus YLR102C, strain apc9, active compounds read low 1.02 | S. cerevisiae deletion strains, locus YLR113W, strain HOG1, active compounds read low 1.01 | S. cerevisiae deletion strains, locus YLR221C, strain rsa3, active compounds read low 1.03 | S. cerevisiae deletion strains, locus YLR258W, strain gsy2, active compounds read low 1 | S. cerevisiae deletion strains, locus YLR262C, strain YPT6 (second series), active compounds read low 1 | S. cerevisiae deletion strains, locus YLR262C, strain YPT6, active compounds read low 0.964 | S. cerevisiae deletion strains, locus YLR268W, strain sec22, active compounds read low 1.02 | S. cerevisiae deletion strains, locus YLR320W, strain mms22, active compounds read low 1.01 | S. cerevisiae deletion strains, locus YLR330W, strain CHS5, active compounds read low 0.999 | S. cerevisiae deletion strains, locus YLR342W, strain FKS1 (second series), active compounds read low 1.01 | S. cerevisiae deletion strains, locus YLR342W, strain FKS1, active compounds read low 0.99 | S. cerevisiae deletion strains, locus YLR357W, strain rsc2, active compounds read low 0.98 | S. cerevisiae deletion strains, locus YLR370C, strain arc18, active compounds read low 0.986 | S. cerevisiae deletion strains, locus YLR371W, strain rom2, active compounds read low 1.01 | S. cerevisiae deletion strains, locus YLR384C, strain iki3, active compounds read low 0.97 | S. cerevisiae deletion strains, locus YLR418C, strain cdc73, active compounds read low 1.02 | S. cerevisiae deletion strains, locus YML016C, strain PPZ1, active compounds read low 1 | S. cerevisiae deletion strains, locus YML032C, strain rad52, active compounds read low 0.917 | S. cerevisiae deletion strains, locus YML120C, strain ndi1, active compounds read low 1.02 | S. cerevisiae deletion strains, locus YML124C, strain tub3, active compounds read low 1.01 | S. cerevisiae deletion strains, locus YMR058W, strain fet3, active compounds read low 0.993 | S. cerevisiae deletion strains, locus YMR078C, strain ctf18, active compounds read low 1.01 | S. cerevisiae deletion strains, locus YMR125W, strain sto1, active compounds read low 1.01 | S. cerevisiae deletion strains, locus YMR129W, active compounds read low 0.983 | S. cerevisiae deletion strains, locus YMR205C, strain PFK2, active compounds read low 1.02 | S. cerevisiae deletion strains, locus YMR223W, strain ubp8, active compounds read low 1.02 | S. cerevisiae deletion strains, locus YMR231W, strain pep5, active compounds read low 0.978 | S. cerevisiae deletion strains, locus YMR263W, strain SAP30, active compounds read low 1 | S. cerevisiae deletion strains, locus YMR307W, strain GAS1, active compounds read low 0.933 | S. cerevisiae deletion strains, locus YNL067W, strain RPL9B, active compounds read low 0.998 | S. cerevisiae deletion strains, locus YNL071W, strain lat1, active compounds read low 0.976 | S. cerevisiae deletion strains, locus YNL128W, strain TEP1, active compounds read low 1.02 | S. cerevisiae deletion strains, locus YNL183C, strain NPR1, active compounds read low 0.987 | S. cerevisiae deletion strains, locus YNL209W, strain ssb2, active compounds read low 0.985 | S. cerevisiae deletion strains, locus YNL233W, strain BNI4, active compounds read low 1 | S. cerevisiae deletion strains, locus YNL248C, strain rpa49, active compounds read low 0.999 | S. cerevisiae deletion strains, locus YNL250W, strain rad50, active compounds read low 0.977 | S. cerevisiae deletion strains, locus YNL271C, strain bni1, active compounds read low 1.02 | S. cerevisiae deletion strains, locus YNL298W, strain CLA4, active compounds read low 1.04 | S. cerevisiae deletion strains, locus YNL307C, strain MCK1, active compounds read low 1.03 | S. cerevisiae deletion strains, locus YNL322C, strain KRE1 (second series), active compounds read low 0.994 | S. cerevisiae deletion strains, locus YNR049C, strain mso1, active compounds read low 0.978 | S. cerevisiae deletion strains, locus YNR052C, strain pop2, active compounds read low 1.03 | S. cerevisiae deletion strains, locus YOL006C, strain TOP1, active compounds read low 0.89 | S. cerevisiae deletion strains, locus YOL012C, strain htz1 0.835 | S. cerevisiae deletion strains, locus YOL147C, strain pex11, active compounds read low 1.01 | S. cerevisiae deletion strains, locus YOR001W, strain rrp6, active compounds read low 0.933 | S. cerevisiae deletion strains, locus YOR061W, strain CKA2, active compounds read low 1 | S. cerevisiae deletion strains, locus YOR069W, strain VPS5, active compounds read low 1 | S. cerevisiae deletion strains, locus YOR070C, strain gyp1, active compounds read low 0.991 | S. cerevisiae deletion strains, locus YOR080W, strain dia2, active compounds read low 0.971 | S. cerevisiae deletion strains, locus YOR083W, strain WHI5, active compounds read low 1.05 | S. cerevisiae deletion strains, locus YOR106W, strain vam3, active compounds read low 1.02 | S. cerevisiae deletion strains, locus YOR136W, strain idh2, active compounds read low 1.02 | S. cerevisiae deletion strains, locus YOR144C, strain elg1, active compounds read low 1.01 | S. cerevisiae deletion strains, locus YOR184W, strain ser1, active compounds read low 1.01 | S. cerevisiae deletion strains, locus YOR231W, strain MKK1, active compounds read low 1 | S. cerevisiae deletion strains, locus YOR265W, strain rbl2, active compounds read low 0.985 | S. cerevisiae deletion strains, locus YOR270C, strain vph1, active compounds read low 0.891 | S. cerevisiae deletion strains, locus YOR290C, strain snf2, active compounds read low 0.982 | S. cerevisiae deletion strains, locus YOR316C, strain cot1, active compounds read low 1.03 | S. cerevisiae deletion strains, locus YPL051W, strain arl3, active compounds read low 1.03 | S. cerevisiae deletion strains, locus YPL055C, strain LGE1, active compounds read low 0.996 | S. cerevisiae deletion strains, locus YPL078C, strain atp4, active compounds read low 1.03 | S. cerevisiae deletion strains, locus YPL106C, strain sse1, active compounds read low 1.01 | S. cerevisiae deletion strains, locus YPL240C, strain hsp82, active compounds read low 0.99 | S. cerevisiae deletion strains, locus YPL241C, strain CIN2, active compounds read low 1 | S. cerevisiae deletion strains, locus YPL256C, strain CLN2, active compounds read low 1.03 | S. cerevisiae deletion strains, locus YPR119W, strain clb2, active compounds read low 1.01 | S. cerevisiae deletion strains, locus YPR141C, strain kar3, active compounds read low 1.01 | S. cerevisiae deletion strains, locus YPR163C, strain tif3, active compounds read low 1.03 | S. cerevisiae deletion strains, locus YPR167C, strain met16, active compounds read low 1.02 | S. cerevisiae deletion strains, strain wtn01, active compounds read low 1.03 | S. cerevisiae strains, strain wild type, active compounds read low 1.01
